Source: PubChem BioAssay AID1779 (Sanford-Burnham Center for Chemical Genomics, 2009)
The campaign covered roughly 290,000 compounds. About 160 (0.055%) were called active. Many of the other results were omitted from the sample, so actives are more common in it than they were. Values without a mark were called inactive. No stated cut-off is given here; in the data, active means inhibition above about 50%; inactive means the rest.

The compounds below were run against Tyrosine-protein phosphatase non-receptor type 22 (Homo sapiens) (UniProt Q9Y2R2) (assay: inhibitors of LYP phosphatase, biochemical, fluorescence intensity, uHTS (AID 1779;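 further: plate controls were vehicle with enzyme for no effect and no enzyme for full effect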)). Settings: recombinant LYP phosphatase, at 11.5 µM, stronger effect = higher value.
Sequence of Tyrosine-protein phosphatase non-receptor type 22 (Homo sapiens) (Q9Y2R2 whole entry, looked up): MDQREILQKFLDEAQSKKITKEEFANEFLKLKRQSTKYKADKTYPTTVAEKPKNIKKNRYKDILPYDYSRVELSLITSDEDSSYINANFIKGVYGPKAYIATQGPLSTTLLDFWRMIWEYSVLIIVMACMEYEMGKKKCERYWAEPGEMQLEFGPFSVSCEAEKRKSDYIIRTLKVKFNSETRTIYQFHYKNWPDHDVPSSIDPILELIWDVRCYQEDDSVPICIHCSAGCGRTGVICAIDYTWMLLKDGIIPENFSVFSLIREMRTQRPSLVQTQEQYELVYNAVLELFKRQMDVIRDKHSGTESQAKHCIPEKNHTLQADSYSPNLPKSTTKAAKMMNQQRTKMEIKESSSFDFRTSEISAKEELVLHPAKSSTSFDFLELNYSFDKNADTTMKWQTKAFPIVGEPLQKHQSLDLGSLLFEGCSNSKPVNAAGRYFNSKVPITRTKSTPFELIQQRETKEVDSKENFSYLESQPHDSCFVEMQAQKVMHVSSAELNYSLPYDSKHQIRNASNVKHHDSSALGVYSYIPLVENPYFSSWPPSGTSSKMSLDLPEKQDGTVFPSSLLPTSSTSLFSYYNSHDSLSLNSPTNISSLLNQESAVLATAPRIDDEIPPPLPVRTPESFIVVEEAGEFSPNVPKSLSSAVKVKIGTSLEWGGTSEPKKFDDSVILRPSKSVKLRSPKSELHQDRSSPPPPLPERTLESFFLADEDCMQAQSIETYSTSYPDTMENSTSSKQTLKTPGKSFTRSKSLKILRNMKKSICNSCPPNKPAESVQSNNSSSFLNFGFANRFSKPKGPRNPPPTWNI
`CCCCNC(=O)Nc1ccc(C(O)(C(=O)OCC)C(F)(F)F)cc1` (stereo not given) gave an inhibition of -8.2%. For `CC(=O)c1ccc2c(c1)C1C(Cl)C(Sc3ccccc3[N+](=O)[O-])CC1C(C(=O)O)N2` (stereo not given), the inhibition was 51.4% (active). For `O=P(Nc1ccccc1)(Nc1ccccc1)Oc1ccc(Cl)cc1`, the inhibition was -4%. In the case of `C=CCN1C(=O)NC(=O)C(Cc2ccc(OC)c(OC)c2)C1=O` (stereo not given), the inhibition is reported as 3.4%. For `CCOP(=O)(/C=C(\Cl)c1ccccc1)C(O)c1ccc(F)cc1` (stereo not given), the inhibition was -5.3%. In the case of `CCOC(=O)C(O)(c1ccc(NC(=O)Oc2ccccc2)cc1)C(F)(F)F` (stereo not given), the inhibition is reported as -3.1%. `Cc1cc(OC(=O)c2cccs2)c2c3c(c(=O)oc2c1)CCCC3` was tested, and the inhibition was 2.4%. Work on `COc1ccc(-n2c(-c3ccccc3)nc3ccccc3c2=O)cc1` yielded an inhibition of -9.9%. `COc1ccc(-c2nn(CCC#N)cc2C(=O)Nc2ccccc2)cc1OC` was tested, and the inhibition was -8%. In the case of `Cc1cccnc1-n1c(C)nc2ccccc2c1=O`, the inhibition is reported as 90.2% (active). `CCn1nc(-c2ccccc2)nc2c(=O)n(C)c(=O)nc1-2` was tested, and the inhibition was 60.7% (active). In the case of `COc1ccc(C(=O)N2CCC3(CC2)OCCO3)cc1`, the inhibition is reported as -5%. In the case of `CCN1CCN(c2ccc([N+](=O)[O-])cc2C=C2C(=O)NC(=O)NC2=O)CC1`, the inhibition is reported as -8.1%. With `CCN(CC)C(=O)c1ccc2c(c1)C1C(Cl)C(Sc3ccccc3[N+](=O)[O-])CC1C(C(=O)O)N2` (stereo not given) the inhibition was 6.1%. `COc1ccc(-n2c(/C=C/c3ccc(O)cc3)nc3ccccc3c2=O)cc1` was tested, and the inhibition was -7.8%. With `N=C1c2ccccc2CN1NC(=O)c1ccc(Br)cc1` the inhibition was -5.9%. With `S=P(Nn1cnnc1)(c1ccccc1)c1ccccc1` the inhibition was 0.6%. Compound `COCc1cc(C2SCC(=O)Nc3c2c(=O)[nH]n3C(C)C)ccc1OC` (stereo not given) has an inhibition of -11.3%. `O=c1c2ccccc2nc(/C=C/c2ccccc2)n1-c1ccc(O)cc1` gave an inhibition of 3.1%. For `CCOC(=O)C(NC(=O)CC)(Nc1ccc(C(O)(C(=O)OCC)C(F)(F)F)cc1C)C(F)(F)F` (stereo not given), the inhibition was -6.6%. In the case of `CCOc1ccc(-n2c(-c3cccs3)nc3ccccc3c2=O)cc1`, the inhibition is reported as 8.8%. Work on `CCCc1nc2ccccc2c(=O)n1-c1ccc(OC)cc1` yielded an inhibition of 2.2%. Work on `c1nc2nc3c(c(N4CCNCC4)n2n1)CCCC3` yielded an inhibition of -3.9%. `c1ccc2c(CN3CCOCC3)c[nH]c2c1` gave an inhibition of -8.9%. With `COc1ccccc1N1CCN(CCc2ccccc2)CC1` the inhibition was -7.3%. `CCC(=O)N1CC(=O)Nc2ccc(F)cc2C1c1ccc(F)cc1` (stereo not given) gave an inhibition of 1%. `CC(=O)C1C(=O)NC23CCCCC2C1c1ccccc1O3` (stereo not given) gave an inhibition of 1.8%. In the case of `CCn1nc(/C=C/c2ccccc2)nc2c(=O)n(C)c(=O)nc1-2`, the inhibition is reported as 79.3% (active). With `CN1CC(C(=O)c2ccc(F)cc2)C(c2ccc(F)cc2)C1` (stereo not given) the inhibition was -5.4%. `Cc1cccnc1-n1c(-c2ccccc2)nc2ccccc2c1=O` gave an inhibition of -1.3%. `Cc1ccc(-c2nc3ccccc3c(=O)n2-c2ncccc2C)cc1` was tested, and the inhibition was -0.2%. With `CC(=O)c1ccc2c(c1)C1C(Cl)C(Sc3ccccc3[N+](=O)[O-])CC1C(c1ccccc1)N2` (stereo not given) the inhibition was 6%. With `Cn1ncnc2c(=O)n(C)c(=O)nc1-2` the inhibition was 71.9% (active). `C=CCC1C(=O)NC(=S)NC1=O` gave an inhibition of 4.3%. With `CCn1nc(-c2cccs2)nc2c(=O)n(C)c(=O)nc1-2` the inhibition was 52.8% (active). With `CCOC(=O)C(NC(=O)CCl)(Nc1ccc(C(O)(C(=O)OCC)C(F)(F)F)cc1)C(F)(F)F` (stereo not given) the inhibition was 82.4% (active). Work on `CN(C)CC1CSCCC1(O)c1ccc(C(F)(F)F)cc1` (stereo not given) yielded an inhibition of -5.6%. `Cc1nc2c(=O)n(C)c(=O)nc-2n(C)n1` was tested, and the inhibition was 87.9% (active). `O=c1c2ccccc2nc(-c2cccs2)n1-c1ccccc1` showed an inhibition of -10.4%. In the case of `CCOC(=O)c1c(C)n(CC(O)CN2CCOCC2)c2cc(Br)c(OC)cc12` (stereo not given), the inhibition is reported as -6.1%.
